# PubChem BioAssay (NCI)
# Compounds without any hit were thinned out: in the full panel of roughly 79,000, 15% have a hit. Values without a mark were called inactive. Calls of active or inactive are those of the source. Cut-off read from the data, not from the text of the source: active = growth inhibition above about 70%; inactive = the rest.
# Columns and labels:
# [1] = NCI Yeast Anticancer Drug Screen. Data for the rad50 strain (AID 155);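 note: 0% = growth of vehicle-only cultures of the same strain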; details: S. cerevisiae rad50 strain growth inhibition, active compounds read high
# Method in brief: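 Inhibition values express reduced yeast growth in compound-treated cultures relative to vehicle-treated controls.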
# [2] = NCI Yeast Anticancer Drug Screen. Data for the mec2-1 strain (AID 157); details: S. cerevisiae mec2-1 strain, active compounds read high
# Method in brief: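 Readout is yeast growth inhibition, normalised to vehicle-treated controls, in the mec2-1 strain exposed to compound.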
# [3] = NCI Yeast Anticancer Drug Screen. Data for the sgs1 mgt1 strain (AID 161);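 note: 0% = growth of cultures given vehicle only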; details: S. cerevisiae sgs1 mgt1 strain, active compounds read high
# Method in brief: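 This yeast growth screen uses a strain with defined DNA-repair lesions; compound-treated growth is compared with vehicle-treated growth.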
# [4] = NCI Yeast Anticancer Drug Screen. Data for the cln2 rad14 strain (AID 165);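 note: 0% = growth equal to vehicle treated cultures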; details: S. cerevisiae cln2 rad14 strain, active compounds read high
# Method in brief: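 Relative to vehicle controls, growth inhibition of compound-treated cln2 rad14 yeast was recorded.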
# [5] = NCI Yeast Anticancer Drug Screen. Data for the bub3 strain (AID 167); details: S. cerevisiae bub3 mutant strain, active compounds read high
# Method in brief: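 Steps: expose the mutant yeast strain to compound; grow alongside vehicle-treated cultures; measure growth; express inhibition against the vehicle cultures.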
# [6] = NCI Yeast Anticancer Drug Screen. Data for the mlh1 rad18 strain (AID 175); details: S. cerevisiae mlh1 rad18 strain growth inhibition, active compounds read high
# Method in brief: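 Test agents were incubated with a yeast strain of defined genotype (DNA damage repair defect). Inhibition of growth was derived by comparison with vehicle-exposed cultures.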
# [7] = at 5.0 µM (retest, dose inferred, filed as 0.5)
# [8] = at 50.0 µM (retest, dose inferred, filed as 5.0)
SMILES,"growth inhibition [1, 7] [%]","growth inhibition [1, 8]",growth inhibition ([1]; at 50.0 µM),"growth inhibition [2, 7] [%]","growth inhibition [2, 8]",growth inhibition ([2]; at 50.0 µM),"growth inhibition [3, 7] [%]","growth inhibition [3, 8]",growth inhibition ([3]; at 50.0 µM),"growth inhibition [4, 7] [%]","growth inhibition [4, 8]",growth inhibition ([4]; at 50.0 µM),"growth inhibition [5, 7] [%]","growth inhibition [5, 8]",growth inhibition ([5]; at 50.0 µM),"growth inhibition [6, 7] [%]","growth inhibition [6, 8]",growth inhibition ([6]; at 50.0 µM)
CCOc1cc(/C=N/NC(=S)NC23CC4CC(CC(C4)C2)C3)ccc1O,-3,11%,40.6%,-5,30%,40.5%,0,61%,41.3%,49,16%,45.1%,-7,-100%,9.55%,1,29%,47.6%
CC(C)C(OC(=O)c1ccc(NCc2cc(O)ccc2O)cc1)C(C)C,21,97% (active),89.5% (active),23,99% (active),92% (active),35,99% (active),90.6% (active),21,99% (active),88% (active),29,99% (active),89.8% (active),27,99% (active),86% (active)
CC(=O)N1c2ccccc2C2=NN=C(N(C)C)SC21 (stereo not given),6,98% (active),85.3% (active),-15,98% (active),90% (active),0,98% (active),83.8% (active),-20,97% (active),83.8% (active),-14,99% (active),87.3% (active),1,97% (active),80.5% (active)
Cc1ccc(N=c2cc(-c3ccccc3)oc3ccccc23)c(C)c1,1,74% (active),3%,-11,48%,-12.4%,3,93% (active),11%,5,51%,8.1%,11,94% (active),5.6%,4,94% (active),18.6%
CN(C)c1nc(=NCc2ccccc2)ss1,-7,46%,66.9%,-5,38%,54.7%,19,77% (active),72.5% (active),8,48%,36.6%,0,76% (active),59%,5,82% (active),50.1%
O=C1OC2(Cc3ccccc31)c1ccccc1-c1ccccc12,-5,-1%,20.8%,-4,-11%,25.9%,-6,38%,41%,-5,-15%,17.6%,-10,-7%,9.45%,-19,-9%,27.8%
CCN(CC)CCCNc1nccc2c(C)c3[nH]c4ccncc4c3cc12,41,54%,59.4%,18,33%,-2%,38,43%,-1.7%,19,23%,10.1%,24,22%,-6.45%,48,64%,-36.5%
O=C(NCCCCCNC(=O)C12CC3CC(CC(C3)C1)C2)C12CC3CC(CC(C3)C1)C2,8,7%,5.9%,5,-8%,27.8%,7,7%,-5.15%,-1,-2%,40.2%,4,0%,1.75%,3,12%,4.15%
OC1(CCc2ccccc2)COC(C(F)(F)F)(C(F)(F)F)C1 (stereo not given),18,24%,76.4% (active),16,18%,66%,14,23%,78.4% (active),1,23%,52.8%,5,21%,61.1%,26,30%,74.8% (active)
COc1cccc(C2c3cc4c(cc3OC(Nc3ccccc3)C2C)OCO4)c1O (stereo not given),-8,97% (active),77.5% (active),-8,95% (active),55.1%,1,97% (active),94.8% (active),4,97% (active),89.7% (active),-19,96% (active),53.1%,0,97% (active),96.5% (active)
N#CSCc1c(Cl)cccc1Cl,57,59%,81.7% (active),40,48%,75.8% (active),18,92% (active),82.7% (active),68,94% (active),64.5%,64,95% (active),79.1% (active),30,48%,79.8% (active)
C/C(=N\NC(=S)N1CCN(c2ccccn2)CC1)c1ncccn1,2,-6%,32.5%,-20,-10%,49.9%,-7,-13%,45.9%,-2,7%,83.2% (active),-10,-9%,93.6% (active),-3,10%,86% (active)
O=C1CC(c2ccccc2)C(=O)N2C(=O)CC(c3ccccc3)C(=O)N12 (stereo not given),1,28%,42.2%,2,3%,7.6%,-5,8%,1.35%,-5,-9%,-27.1%,0,28%,71.5% (active),2,-7%,45.8%
N/N=C(\N)c1ccc2ccc3cccnc3c2n1,1,73% (active),74% (active),2,73% (active),42.3%,-2,77% (active),56.8%,-7,62%,45.9%,-3,59%,41.5%,13,79% (active),52.8%
Brc1ccc(C2SCc3nc4ccccc4n32)cc1 (stereo not given),2,89% (active),74.5% (active),7,51%,24.8%,12,57%,96.1% (active),-10,37%,56.6%,-2,88% (active),92.3% (active),-2,54%,78.7% (active)
O=C1C=CC(=O)c2c(O)c(N3CCN(CCO)CC3)c(Cl)c(O)c21,37,95% (active),84.7% (active),33,99% (active),89.8% (active),48,99% (active),90.7% (active),26,82% (active),86.8% (active),47,98% (active),88.5% (active),41,98% (active),88.8% (active)
CC(=O)N1CCC(Cc2ccccc2)CC1,-105,95% (active),2.3%,-46,80% (active),18.3%,-49,92% (active),11.2%,-55,70% (active),56.9%,-51,89% (active),22.4%,-103,91% (active),25%
CNC(=O)OC(C)CN1c2ccccc2Sc2ccccc21 (stereo not given),-10,97% (active),90.2% (active),-21,98% (active),92.2% (active),5,96% (active),93.1% (active),-1,93% (active),90.3% (active),1,98% (active),91.7% (active),-11,98% (active),91.4% (active)
Cc1ccc(/C=C/C(=O)c2cc(CN(C)C)c(O)c(CN(C)C)c2)cc1,1,5%,41.9%,0,25%,-1.25%,-1,11%,-9.5%,4,-4%,55.6%,3,8%,-3.35%,-2,23%,1.4%
C#CC(NCCC(C)CC(C)(C)C)C(C)C (stereo not given),-4,-62%,83.3% (active),2,-31%,36.2%,-3,-22%,87.7% (active),-2,-14%,21.4%,-14,-68%,29.6%,-3,-43%,65.2%
